Reference: PubChem BioAssay (NCI)
Compounds without any hit were thinned out: in the full panel of roughly 83,000, 20% have a hit.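 Cells were grown in 96-well plates and exposed to the test compound at a single concentration for 48 hours; results are reported as percent growth, with values below 10 considered active.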 Active and inactive are the calls of the source.

Experiments:
Assay in all cases: NCI-60 one-dose screen, 48 h (100 = growth as untreated, 0 = no growth, -100 = all killed)
DU-145 prostate = conditions: 10 µM unless noted
K-562 leukemia = conditions: 10 µM unless noted
MALME-3M melanoma = conditions: 10 µM unless noted
MDA-MB-231 breast = conditions: 10 µM unless noted
SF-268 CNS = conditions: 10 µM unless noted
SF-295 CNS = conditions: 10 µM unless noted
SF-539 CNS = conditions: 10 µM unless noted
UACC-257 melanoma = conditions: 10 µM
M14 melanoma = conditions: 10 µM unless noted
HCT-15 colon = conditions: 10 µM unless noted
HT29 colon = conditions: 10 µM unless noted
SNB-19 CNS = conditions: 10 µM unless noted
U251 CNS = conditions: 10 µM unless noted
SK-MEL-5 melanoma = conditions: 10 µM unless noted
UACC-62 melanoma = conditions: 10 µM unless noted
LOX IMVI melanoma = conditions: 10 µM unless noted
SK-MEL-28 melanoma = conditions: 10 µM unless noted
SNB-75 CNS = conditions: 10 µM unless noted
PC-3 prostate = conditions: 10 µM unless noted

Measured: growth

Nc1c(C(=O)Nc2cccc([N+](=O)[O-])c2)sc2nc3c(cc12)C(O)CCC3 (configuration not stated)
inactive: DU-145 prostate 71.4% | K-562 leukemia 17.6% | MALME-3M melanoma 65.8% | MDA-MB-231 breast 65.5% | SF-268 CNS 60.5% | SF-295 CNS 57.4% | SF-539 CNS 37% | UACC-257 melanoma 66.8% | M14 melanoma 35.3% | HCT-15 colon 39.9% | HT29 colon 17.4% | SNB-19 CNS 79.9% | U251 CNS 51.4% | SK-MEL-5 melanoma 35.1% | UACC-62 melanoma 47.3% | LOX IMVI melanoma 62.8% | SK-MEL-28 melanoma 54.9%

Nc1c(C(=O)Nc2cccc(Cl)c2Cl)sc2nc3c(cc12)C(=O)CCC3
inactive: DU-145 prostate 96.2% | K-562 leukemia 42.1% | MALME-3M melanoma 68.6% | MDA-MB-231 breast 71.8% | SF-268 CNS 103% | SF-295 CNS 35.8% | SF-539 CNS 105% | UACC-257 melanoma 76.9% | M14 melanoma 80.8% | HCT-15 colon 75.5% | HT29 colon 85.5% | SNB-75 CNS 54.7% | SNB-19 CNS 70.2% | U251 CNS 120% | PC-3 prostate 93.7% | SK-MEL-5 melanoma 49.8% | UACC-62 melanoma 64.6% | SK-MEL-28 melanoma 65%

COc1ccc(C2CC(c3cccs3)=NN2c2ccc(S(=O)(=O)NC(=O)NCc3cccc(OC)c3)cc2)cc1 (configuration not stated)
inactive: DU-145 prostate 106% | K-562 leukemia 111% | MALME-3M melanoma 31.2% | MDA-MB-231 breast 113% | SF-268 CNS 97.9% | SF-295 CNS 105% | SF-539 CNS 104% | UACC-257 melanoma 30% | M14 melanoma 52.1% | HCT-15 colon 102% | HT29 colon 120% | SNB-75 CNS 99.9% | SNB-19 CNS 103% | U251 CNS 98.1% | SK-MEL-5 melanoma 50% | UACC-62 melanoma 31% | LOX IMVI melanoma 96.8% | SK-MEL-28 melanoma 48.3%

CCN1C(=O)N(CC)C2C1NN=c1s/c(=C\c3ccccn3)c(=O)n12 (configuration not stated)
active: DU-145 prostate 9.45% | K-562 leukemia 8.75% | SF-295 CNS 3.21% | SF-539 CNS -19.8% | HT29 colon 6.69% | SNB-75 CNS -24.4% | SK-MEL-5 melanoma 5.18%
inactive: MALME-3M melanoma 22.4% | MDA-MB-231 breast 45.5% | SF-268 CNS 74.2% | M14 melanoma 13% | HCT-15 colon 33.5% | SNB-19 CNS 34.1% | U251 CNS 28.3% | PC-3 prostate 24.4% | UACC-62 melanoma 39.8% | LOX IMVI melanoma 42.6% | SK-MEL-28 melanoma 57.3%

O=c1oc2cc(OS(=O)(=O)c3ccc(F)cc3)ccc2c2c1CCCCC2
inactive: DU-145 prostate 78.7% | K-562 leukemia 31.6% | MALME-3M melanoma 83.5% | MDA-MB-231 breast 90.5% | SF-268 CNS 86.8% | SF-295 CNS 63.4% | SF-539 CNS 78.6% | UACC-257 melanoma 62.1% | M14 melanoma 69.4% | HCT-15 colon 26.8% | HT29 colon 27.5% | SNB-75 CNS 80.9% | SNB-19 CNS 78.1% | PC-3 prostate 44.6% | SK-MEL-5 melanoma 32.8% | UACC-62 melanoma 65.3% | LOX IMVI melanoma 88.1% | SK-MEL-28 melanoma 86.1%

COc1cc(CCn2nnc3c(NCCCCO)ncnc32)cc(OC)c1
inactive: DU-145 prostate 104% | K-562 leukemia 116% | MALME-3M melanoma 111% | MDA-MB-231 breast 120% | SF-268 CNS 105% | SF-295 CNS 105% | SF-539 CNS 111% | UACC-257 melanoma 103% | M14 melanoma 90.3% | HCT-15 colon 102% | HT29 colon 112% | SNB-75 CNS 84.4% | SNB-19 CNS 106% | U251 CNS 99.5% | PC-3 prostate 88.3% | SK-MEL-5 melanoma 99.1% | UACC-62 melanoma 104% | LOX IMVI melanoma 102% | SK-MEL-28 melanoma 109%

Cc1cc(Cl)ccc1OC(C)C(=O)Nc1nnc(C2CC2)s1 (configuration not stated)
inactive: DU-145 prostate 102% | K-562 leukemia 120% | MALME-3M melanoma 119% | MDA-MB-231 breast 95.1% | SF-268 CNS 111% | SF-295 CNS 89% | SF-539 CNS 101% | M14 melanoma 113% | HCT-15 colon 119% | HT29 colon 66.4% | SNB-75 CNS 104% | SNB-19 CNS 95.6% | U251 CNS 101% | PC-3 prostate 99.2% | SK-MEL-5 melanoma 74% | UACC-62 melanoma 85.5% | LOX IMVI melanoma 95.4% | SK-MEL-28 melanoma 120%

C/C(=N\NC(=O)CC#N)c1cc2cc(Cl)ccc2o1
inactive: DU-145 prostate 103% | K-562 leukemia 96.6% | MALME-3M melanoma 102% | MDA-MB-231 breast 93.9% | SF-268 CNS 102% | SF-295 CNS 99.7% | SF-539 CNS 82.9% | M14 melanoma 104% | HCT-15 colon 94.7% | HT29 colon 97.2% | SNB-75 CNS 91% | SNB-19 CNS 77.9% | U251 CNS 89.3% | PC-3 prostate 92.4% | SK-MEL-5 melanoma 84.2% | UACC-62 melanoma 91% | LOX IMVI melanoma 103% | SK-MEL-28 melanoma 110%

COc1cccc(-n2cc(-c3nc(Cl)c4ccccc4n3)nn2)c1
inactive: DU-145 prostate 107% | K-562 leukemia 97.9% | MALME-3M melanoma 104% | MDA-MB-231 breast 107% | SF-268 CNS 105% | SF-295 CNS 93.2% | SF-539 CNS 108% | UACC-257 melanoma 110% | M14 melanoma 106% | HCT-15 colon 98.2% | HT29 colon 53.1% | SNB-75 CNS 72.3% | SNB-19 CNS 94% | PC-3 prostate 97.5% | SK-MEL-5 melanoma 95.1% | UACC-62 melanoma 97.4% | LOX IMVI melanoma 109% | SK-MEL-28 melanoma 95%

CCN1C(=O)N(CC)C2C1NN=c1s/c(=C\c3cccc(F)c3)c(=O)n12 (configuration not stated)
active: DU-145 prostate 5.59% | K-562 leukemia 8.99% | SF-295 CNS 9.94% | SF-539 CNS -9.53% | SNB-75 CNS 6.61% | SK-MEL-5 melanoma -30.7%
inactive: MALME-3M melanoma 48.7% | MDA-MB-231 breast 25.8% | SF-268 CNS 58.3% | M14 melanoma 47.6% | HCT-15 colon 15.7% | HT29 colon 10.4% | SNB-19 CNS 34.6% | U251 CNS 29.4% | PC-3 prostate 24.7% | UACC-62 melanoma 33.3% | LOX IMVI melanoma 24.4% | SK-MEL-28 melanoma 57.8%

CSc1ccccc1C#C/C=C\C#Cc1ccccc1N1CCCCC1=O
inactive: DU-145 prostate 107% | K-562 leukemia 143% | MALME-3M melanoma 89.2% | MDA-MB-231 breast 90.8% | SF-268 CNS 101% | SF-295 CNS 111% | SF-539 CNS 93.4% | M14 melanoma 104% | HCT-15 colon 112% | HT29 colon 94.9% | SNB-75 CNS 118% | SNB-19 CNS 111% | U251 CNS 93.6% | PC-3 prostate 77.7% | SK-MEL-5 melanoma 101% | UACC-62 melanoma 78.5% | LOX IMVI melanoma 91.8% | SK-MEL-28 melanoma 153%

COc1ccc(OC)c(/C=C2\Oc3cc(OCCN4CCCC4)ccc3C2=O)c1
active: K-562 leukemia 3.51%
inactive: DU-145 prostate 96.5% | MALME-3M melanoma 104% | MDA-MB-231 breast 84.6% | SF-268 CNS 93.7% | SF-295 CNS 101% | SF-539 CNS 84.7% | M14 melanoma 98.4% | HCT-15 colon 93.7% | HT29 colon 23.8% | SNB-75 CNS 95.7% | SNB-19 CNS 94.3% | U251 CNS 89.5% | PC-3 prostate 91.5% | SK-MEL-5 melanoma 89.2% | UACC-62 melanoma 100% | LOX IMVI melanoma 90.3% | SK-MEL-28 melanoma 101%

CC[C@H](C)[C@@H]1NC(=O)[C@H]([C@@H](C)O)NC(=O)C(Cc2ccccc2)NC(=O)[C@@H]2CCCN2C(=O)C(C(C)C)NC(=O)C(Cc2ccccc2)NC(=O)CNC(=O)[C@@H]2CCCN2C1=O (some centres not stated)
inactive: DU-145 prostate 83.6% | K-562 leukemia 20.9% | MALME-3M melanoma 64% | MDA-MB-231 breast 26.4% | SF-268 CNS 72.8% | SF-295 CNS 74.2% | SF-539 CNS 83.2% | UACC-257 melanoma 60.7% | M14 melanoma 22.2% | HCT-15 colon 77.2% | HT29 colon 76.2% | SNB-75 CNS 54.3% | SNB-19 CNS 73.6% | U251 CNS 67% | SK-MEL-5 melanoma 64.8% | UACC-62 melanoma 65.6% | LOX IMVI melanoma 88.7% | SK-MEL-28 melanoma 76.4%
active: PC-3 prostate -0.594%

C/C1=C\CCC2(C)OC2CC2CCC(C)(O)C(CC1)C2(C)C (configuration not stated)
inactive: DU-145 prostate 96.1% | K-562 leukemia 104% | MALME-3M melanoma 93.5% | MDA-MB-231 breast 105% | SF-268 CNS 103% | SF-295 CNS 55.5% | SF-539 CNS 88.1% | M14 melanoma 98.7% | HCT-15 colon 89.4% | HT29 colon 107% | SNB-75 CNS 108% | SNB-19 CNS 87.7% | U251 CNS 91% | PC-3 prostate 85.2% | SK-MEL-5 melanoma 84.8% | UACC-62 melanoma 88% | LOX IMVI melanoma 101% | SK-MEL-28 melanoma 119%

COc1ccc(C2CC(c3cccs3)=NN2c2ccc(S(=O)(=O)NC(=O)Nc3ccc(C)cc3)cc2)cc1 (configuration not stated)
inactive: DU-145 prostate 102% | K-562 leukemia 114% | MALME-3M melanoma 40.6% | MDA-MB-231 breast 117% | SF-268 CNS 95.6% | SF-295 CNS 100% | SF-539 CNS 98.3% | UACC-257 melanoma 40.9% | M14 melanoma 58.4% | HCT-15 colon 99.3% | HT29 colon 128% | SNB-75 CNS 93.7% | SNB-19 CNS 108% | U251 CNS 94.1% | SK-MEL-5 melanoma 61.4% | UACC-62 melanoma 38.1% | LOX IMVI melanoma 99.7% | SK-MEL-28 melanoma 47.8%

COc1cc(-c2n[nH]nc2-c2ccc3c(c2)OCCO3)cc(OC)c1OC
active: K-562 leukemia 8.96% | SF-295 CNS 2.6% | SF-539 CNS -35.9% | HCT-15 colon 6.81% | HT29 colon -12.7% | SK-MEL-5 melanoma -39.5%
inactive: DU-145 prostate 10% | MALME-3M melanoma 69.7% | MDA-MB-231 breast 33.3% | SF-268 CNS 15.9% | UACC-257 melanoma 61.7% | M14 melanoma 16.5% | SNB-75 CNS 25.4% | SNB-19 CNS 42.6% | PC-3 prostate 16.5% | UACC-62 melanoma 27% | LOX IMVI melanoma 15.2% | SK-MEL-28 melanoma 38.9%

COc1ccc(NC(=S)/N=c2\oc3c(OC)cccc3cc2-c2cc3ccccc3[nH]2)cc1
active: SNB-75 CNS -12.2%
inactive: DU-145 prostate 62.6% | K-562 leukemia 81.4% | MALME-3M melanoma 63.5% | MDA-MB-231 breast 42.2% | SF-268 CNS 73% | SF-295 CNS 84.6% | SF-539 CNS 26.4% | M14 melanoma 93.5% | HCT-15 colon 84.1% | HT29 colon 82.8% | SNB-19 CNS 57.8% | U251 CNS 75.7% | PC-3 prostate 58.4% | SK-MEL-5 melanoma 72.1% | UACC-62 melanoma 76.4% | LOX IMVI melanoma 76.8% | SK-MEL-28 melanoma 69.9%
